From PubChem BioAssay
KB-V1 cytotox = qHTS assay for MDR1-selective chemotherapeutics: Primary screen using the drug-selected MDR subline cells KB-V1; 400,000 compounds, 3.4% hits; Potency, µM (series often up to 46.1 µM), most hits filed as cytotoxic; AID 1347076, 2019; KB-V1 MDR cells viability, CellTiter-Glo, 72 h; further: nearly all actives have a fitted effect of over 60% in size
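Potencies derive from concentration-effect curves fitted to normalized luminescence (CellTiter-Glo) of KB-V1 cells treated for 72 h at 37 degrees C in phenol-red-free DMEM containing 10% FBS.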
MCF10A rerep = A quantitative high throughput screen for small molecules that induce DNA re-replication in MCF 10a normal breast cells. 350,000 compounds, 2.9% hits. Potency, µM (doses to about 46.1 µM), usual class: activators. MCF 10A DNA re-replication, Hoechst nuclear intensity, 48 h; further: nearly all actives have a fitted effect of over 50% in size
KB-3-1 cytotox = qHTS assay for MDR1-selective chemotherapeutics: Primary screen using the parental adenocarcinoma cell KB-3-1. KB-3-1 viability, CellTiter-Glo ATP luminescence, 72 h. Potency, µM (doses to about 46.1 µM), usual class: cytotoxic. 400,000 compounds, 1.4% hits. AID 1347075, 2019; further: nearly all actives have a fitted effect of over 60% in size
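Parental KB-3-1 viability, qHTS format: 72 h compound exposure, 37 °C; CellTiter-Glo; media-only wells and DMSO plates as controls; concentration-effect fits on corrected data.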
PINK1 modulator = A Quantitative High throughput Screen to Identify Chemical Modulators of PINK1 Expression | PINK1 immunofluorescence, high-content cytometry, 24 h | Potency, µM (highest dose often 76.6 µM), hits mostly activators | 410,000 compounds, 0.2% hits | AID 624263, 2012; active means well fitted activation curve with a large enough effect; inconclusive means small, poorly fitted or top-dose-only effect; cell line not stated here; further: nearly all actives have a fitted effect of over 65% in size
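Fluorescence from anti-PINK1 antibody, together with nuclear and cell stains, was scanned on a laser-scanning cytometer. Before staining, stable-line cells were incubated 24 hours with compounds at 5 concentrations; primary antibody 12 h at 10 degrees C.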
TSG101-PTAP inh = qHTS Assay for Iinhibitors of HIV-1 Budding by Blocking the Interaction of PTAP/TSG101. Tumor susceptibility gene 101 protein (Homo sapiens), Q99816. Fluorescence polarization, FITC-PTAP peptide / Tsg101 binding. 340,000 tested, under 10 active. Potency, µM (doses to about 115 µM), actives largely listed as inhibitors. AID 493005, 2010; active means well fitted inhibition curve with a large enough effect in the main read-out, with a control signal flat, not every such curve was filed as active; inconclusive means small, poorly fitted or top-dose-only effect, or effect the other way, or a change in a side signal; inactive means no such curve, though single readings can be large or run the other way
Target sequence (Q99816 whole entry, looked up): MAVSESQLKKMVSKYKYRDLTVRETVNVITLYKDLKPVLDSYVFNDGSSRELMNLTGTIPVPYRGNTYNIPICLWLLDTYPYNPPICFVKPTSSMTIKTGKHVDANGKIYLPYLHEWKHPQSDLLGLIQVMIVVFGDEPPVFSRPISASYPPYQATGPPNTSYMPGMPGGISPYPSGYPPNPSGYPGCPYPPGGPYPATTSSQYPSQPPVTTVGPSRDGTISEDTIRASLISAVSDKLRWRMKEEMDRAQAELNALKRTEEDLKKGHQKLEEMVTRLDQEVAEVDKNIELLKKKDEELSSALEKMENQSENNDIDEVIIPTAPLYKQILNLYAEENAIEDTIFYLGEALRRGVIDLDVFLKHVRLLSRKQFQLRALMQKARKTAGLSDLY
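Fluorescence polarization binding of Tsg101 binding domain (10 uM final) to FITC-labeled PTAP peptide (50 nM final) in HEPES pH 7.5 buffer with NaCl, Tween 20, EDTA, TCEP. Compounds added before peptide; binding 20 min at RT.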
SW480 rereplic = A quantitative high throughput screen for small molecules that induce DNA re-replication in SW480 colon adenocarcinoma cells; SW480 DNA re-replication, Hoechst DNA content imaging, 48 h; Potency, µM (top dose mostly 46.1 µM), actives largely listed as activators; 340,000 compounds, 1.8% hits; AID 624297, 2012; further: nearly all actives have a fitted effect of over 55% in size
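Treated cells incubate 48 hr (37 C, 5% CO2), are stained 40 min with Hoechst, and nuclear fluorescence is enumerated; a rise in nuclei with high DNA signal marks re-replication.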
Numbers stand for hits; - = inactive; ? = inconclusive; . = no result shown; ! = a repeat was not active; [ ] = another dose, or the depositor's remark. Compounds with a hit are over-represented: about 6.8% of the library has one in this group of screens. Unless noted, the call rests on the fitted dose curve; in most records, active means well fitted curve in the direction sought with a large enough effect; inconclusive means small, poorly fitted or top-dose-only effect, or another doubt; inactive means no such curve, though single readings can be large; an effect the other way counts as inactive or inconclusive.

SMILES	KB-V1 cytotox	MCF10A rerep	KB-3-1 cytotox	PINK1 modulator	TSG101-PTAP inh	SW480 rereplic
O=c1c2cc3c(cc2n(Cc2ccc(F)cc2)c(=O)n1Cc1nc(-c2ccccc2)no1)OCO3	-	.	-	-	.	.
Cc1ccc(NC(=S)N/N=C2\CC(C)(C)Oc3ccc(O)cc32)cc1	-	21µM	-	-	-	-
CCC(=O)Nc1c(S(=O)(=O)c2ccc(C)cc2)c2nc3ccccc3nc2n1C(C)c1ccccc1 (stereo not drawn)	?	?	-	-	-	?
CCOC(=O)c1c(C)c(-c2ccccc2)n(CC(=O)Nc2cc(OC)cc(OC)c2)c1C	-	.	-	-	.	.
CCN(CC)c1ccc(/C=C(\C#N)c2ccccn2)cc1	?	23µM	?	-	-	15µM
COc1ccc(N2CCN(C(=O)c3ccc(CS(=O)c4cccc(C)c4)o3)CC2)cc1 (stereo not drawn)	-	?	?	-	-	5.8µM
CCOCC(=O)Nc1ccccc1C(=O)OCC	-	-	-	-	-	-
CC1CN(C(=O)c2ccccc2Oc2ccccc2)CC(C)O1 (stereo not drawn)	-	-	21µM	-	-	-
CCCC(=O)NC(=S)Nc1c(C)cc(Br)cc1C	?	-	18µM	-	-	-
Cc1ccc(Cl)cc1N1CCN(S(=O)(=O)c2ccc3[nH]c(=O)ccc3c2)CC1	-	23.1µM	-	-	-	-
CCOc1ccc(-c2cc(C(=O)NCc3ccccc3Cl)c3ccccc3n2)cc1	-	.	-	-	.	.
Cc1ccc(CNC(=O)c2c(-c3ccc(F)cc3F)noc2C)o1	-	.	-	-	.	.
Cc1cnc(-n2ncc(C(=O)NCc3ccncc3)c2C(C)C)nc1-c1ccc(F)cc1	.	.	.	-	.	.
O=C(CN1CC[n+]2c(-c3cccs3)csc21)c1ccc(-c2ccccc2)cc1	?	?	?	15.8µM	-	-
Cc1ccc(C(=O)OCc2cc(=O)n3nc(-c4cccs4)sc3n2)cc1	?	.	-	-	.	.
Cc1cc(N)n2ncc(-c3ccc(Cl)cc3)c2n1	?	?	18.4µM	-	-	-
CCOC(=O)/C(C#N)=C/c1c(OCC)n(CC)c2ccccc12	7.31µM	-	-	-	-	-
Cc1cc(C(=O)Cn2nc(C(=O)O)c3ccccc3c2=O)c(C)n1-c1ccccc1	16.4µM	-	-	-	-	-
CC(=O)N1CCCc2cc(S(=O)(=O)NCc3ccc(OC(C)C)cc3)ccc21	-	.	-	-	.	.
CCN(CC)CCn1c2ccccc2c2nc3ccccc3nc21	?	?	?	-	-	?
N#Cc1ccsc1NC(=O)c1ccc(Cl)c([N+](=O)[O-])c1	?	-	-	32µM	-	-
COc1ccc2cc3cc(C(=O)Nc4ccccc4N4CCN(C)CC4)oc3nc2c1	11.6µM	?	?	-	-	?
N#Cc1cc2sc3nnc(-c4ccncc4)n3c2cc1C#N	2.1µM	-	6.5µM	-	-	-[9.22 µM]
CCSc1nc(CC)c2c(c1C#N)CCCC2	-	-	-	-	-	0.52µM
Cc1cccc(C)c1OCC(O)Cn1c2ccccc2c2ccccc21 (stereo not drawn)	?	20.6µM	?	-	-	?
SMILES	KB-V1 cytotox	MCF10A rerep	KB-3-1 cytotox	PINK1 modulator	TSG101-PTAP inh	SW480 rereplic
COc1ccc2nc(C)cc(SCC(=O)N/N=C/c3c(OC)ccc4ccccc34)c2c1	-	-	?	-	-	-
Cc1nn(C)c2c1c(C(F)(F)F)cc(=O)n2CC(=O)NCc1ccccc1Cl	-	.	-	-	.	.
O=C1C(=O)N(C2CCN(S(=O)(=O)c3ccccc3)CC2)CCN1Cc1ccccc1	-	.	-	-	.	.
CCOc1ccc(/C=C2\SC(=O)N(CCNC(=O)C3COc4ccccc4O3)C2=O)cc1OC (stereo not drawn)	16µM	?	-	-	-	-
COc1ccc(COc2ccccc2C(=O)NCc2ccccc2)cc1F	15µM	?	-	-	-	-
Cc1ccc(C)c(CSc2nnc([C@@H](N)C(C)C)o2)c1	14.6µM	-	-	-	-	-
Cc1cccc(OCC(=O)Nc2c(C(=O)Nc3ccc(F)cc3)oc3ccccc23)c1	-	.	-	-	.	.
Cc1cccc(C(=O)NCc2nc(-c3ccccc3NC(=O)C3CCCO3)oc2C)c1 (stereo not drawn)	.	.	.	-	.	.
Cc1cc(C)c(NS(=O)(=O)c2ccc(NC(=O)c3cccs3)cc2)c(C)c1	-	?	-	-	-	-
CCC(=O)Oc1ccc2ccccc2c1CNC(=O)c1ccccc1	15µM	?	?	-	-	-
O=C(/C=C/c1ccccc1)NC(NC(=S)Nc1cccc(O)c1)C(Cl)(Cl)Cl (stereo not drawn)	?	?	?	?	-	-
Cc1cc(N2CCN(C)CC2)nc2ccc(NC(=S)N3CCN(c4ccc(F)cc4)CC3)cc12	-	?	-	-	-	?
COc1ccc(NC(=O)CN(C)C(=O)c2c(C)nn(Cc3ccccc3)c2C)cc1	-	-	-	-	-	-
Cc1ccc(Cn2c(C)c(C(=O)NCc3cccc(C(F)(F)F)c3)sc2=O)cc1	?	.	-	-	.	.
C=CC(=O)Nc1sc2c(c1C(N)=O)CCCC2	?	21µM	?	-	-	?
Nc1cccc(-c2nc3ccc(C(=O)c4ccccc4)cc3[nH]2)c1	3.66µM	?	6.51µM	-	-	18.4µM
COc1cccc(C2=NS(=O)(=O)N(C)C(C(=O)Nc3ccccc3SC)=C2)c1	-	.	-	-	.	.
Cc1nn(CC(=O)NCc2ccc(N(C)C)cc2)c(=O)c2c(C)n(-c3ccc(Cl)cc3)nc12	.	.	.	-	.	.
Cc1ccc(S(=O)(=O)N(C)C)cc1NC(=O)COc1ccccc1C(=O)Nc1ccccc1	?	-	-	-	-	-
O=S(=O)(Nc1ccc(S(=O)(=O)Nc2nccs2)cc1)c1ccc2c(c1)OCCO2	-	20.6µM	-	-	-	?
COc1ccc(C2=NCCn3nc4cc([N+](=O)[O-])ccc4c32)cc1	-	-	-	-	-	-
Cc1ccc(OCCn2cc(/C=C(\C#N)C(=O)NCC3CCCO3)c3ccccc32)cc1 (stereo not drawn)	21µM	-	-	-	-	.
COc1ccc(C(=O)Nc2cccc(-c3cn4ccsc4n3)c2)cc1OC	.	.	.	-	.	.
Cc1ccc(Cl)cc1N1CCN(C(=O)c2cc3c(=O)[nH]c4ccccc4c3n2C)CC1	7.31µM	18.4µM!	?	-	-	-
Cn1c(=O)cc(OCCCC(=O)N2CCN(c3ccccc3)CC2)c2ccccc21	?	9.2µM	-	-	-	-
